Screens (PubChem BioAssay)
Only some compounds are listed: those with a hit (about 19% of all), similar ones and a draw of the others.
HT1080-NT tox – kills 2HG-producing HT-1080-NT fibrosarcoma cells; Potency, µM (top dose mostly 46.1 µM), usual class: cytotoxic; actives 1.6% (n = 360,000); AID 686970; HT-1080-NT fibrosarcoma viability, CellTiter-Glo ATP luminescence, 48 h;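 further: NT is the 2HG producing partner of a matched IDH1 knockdown line; nearly all actives have a fitted effect of over 55% in size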
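HT-1080-NT fibrosarcoma cells (2HG-overproducing), 750 cells/well in RPMI with 5% FBS, dosed after 2 h and incubated 48 h at 37C. CellTiter-Glo luminescence normalized to DMSO and no-cell wells; concentration-response curves fitted and classed.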
IL-1B inflam inh – blocks inflammasome-driven IL-1 beta release | THP-1 LPS/ATP IL-1B secretion, AlphaLISA, 16 h; hits give low values | activity change, % at 57.5 µM | actives 4.7% (n = 360,000); in the data active means activity change below about -50%; inconclusive means mostly about -30% to -49%
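Secreted IL-1B measured by AlphaLISA bead assay after 16 h compound exposure of THP-1 cells; compounds (final up to 57.5 uM) added 1 h before LPS (250 ng/mL) and ATP (1.25 mM) stimulation; lower signal means less secretion.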
TDP1 cell noCPT – qHTS for Inhibitors of human tyrosyl-DNA phosphodiesterase 1 (TDP1): qHTS in cells in absence of CPT. DT40 Tdp1-/- hTDP1 cells, no CPT, ATP luminescence, 48 h. Potency, µM (series often up to 46.2 µM), actives largely listed as inhibitors. actives 15% (n = 420,000); further: nearly all actives have a fitted effect of over 55% in size
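Growth of hTDP1-complemented DT40 Tdp1-knockout cells is measured by ATP luminescence after at least 48 hr compound exposure at 37 °C, with DMSO substituting for the 20 nM CPT used in the parallel screen.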
HT1080 IDH1KD tx – kills HT-1080 cells with IDH1 knockdown. HT-1080 IDH1 knockdown viability, ATP luminescence, 48 h. Potency, µM (top dose mostly 46.1 µM), hits mostly cytotoxic. actives 2% (n = 360,000)
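IDH1KD HT-1080 cells, 750/well, RPMI + 5% FBS; compound pinned after 2 h settling; 48 h, 37 °C; CellTiter-Glo luminescence; % activity normalised to DMSO and no-cell wells; curves fitted, classed by r2 and efficacy.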
DT40 TDP1 CPT – growth inhibition of DT40 Tdp1-/-;hTDP1 cells with camptothecin (screen for TDP1 inhibitors); chicken DT40 Tdp1-/-;hTDP1 cells + 20 nM CPT, ATP luminescence, 48 h; Potency, µM (doses to about 46.2 µM), most hits filed as inhibitors; actives 12% (n = 420,000); AID 686979; further: nearly all actives have a fitted effect of over 55% in size
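Chicken DT40 Tdp1-/- cells complemented with human TDP1, 400 cells/well, exposed to compounds plus 20 nM camptothecin for at least 48 h at 37 C; viability read as ATP content by CellTiter-Glo luminescence.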
Large screens that a line does not name were inactive. Unless noted, the call rests on the fitted dose curve; in most records, active means well fitted curve in the direction sought with a large enough effect; inconclusive means small, poorly fitted or top-dose-only effect, or another doubt; inactive means no such curve, though single readings can be large; an effect the other way counts as inactive or inconclusive.

Cc1ccc(NC(=O)COc2ccc(Cl)cc2Cl)cc1S(=O)(=O)N1CCOCC1	IL-1B inflam inh -57, TDP1 cell noCPT inconclusive, DT40 TDP1 CPT inconclusive
CC(=O)c1c(C)[nH]c(C(=O)OC(C)C(=O)Nc2ccc(C)c(S(=O)(=O)N3CCOCC3)c2)c1C (stereo not given)	TDP1 cell noCPT 29µM, DT40 TDP1 CPT 23µM
Cc1cccc(NC(=O)CCC2CCN(C(=O)c3ccc(C)s3)CC2)c1	TDP1 cell noCPT 4.1µM
COCCNC(=O)C1(C)CCCN(C(=O)COc2ccccc2)C1 (stereo not given)	HT1080-NT tox inconclusive, IL-1B inflam inh -85, TDP1 cell noCPT 1.8µM, DT40 TDP1 CPT 21µM
CC1(C)CCCC2(C)C(OCCO)=CC(=O)C=C12 (stereo not given)	none
O=c1c2ccccc2sn1-c1ccc(F)cc1	HT1080-NT tox inconclusive, IL-1B inflam inh -109, TDP1 cell noCPT 3.7µM, DT40 TDP1 CPT 3.3µM
Nc1nc(CSC(=S)N2CCN(c3ccccc3)CC2)nc(Nc2ccccc2)n1	TDP1 cell noCPT inconclusive, DT40 TDP1 CPT 23µM
Cc1ccc(NC(=O)COC(=O)c2ccccc2F)cc1S(=O)(=O)N1CCCCC1	none
CCCCc1nc(NCCNC(=O)c2ccco2)c(C#N)c2c1CSC(C)(C)C2	TDP1 cell noCPT 23µM, DT40 TDP1 CPT 29µM
CC(C)=CCc1cc([C@@H]2COc3c(ccc4c3C=CC(C)(C)O4)C2)c(O)cc1O	HT1080-NT tox inconclusive, IL-1B inflam inh -51.0, TDP1 cell noCPT inconclusive, HT1080 IDH1KD tx inconclusive, DT40 TDP1 CPT 18.4µM
O=C(Nc1ccncc1)c1cnn2c1NC(=C1CC1)C=C2C(F)F	TDP1 cell noCPT 11µM, DT40 TDP1 CPT 10µM (no result: HT1080-NT tox, IL-1B inflam inh, HT1080 IDH1KD tx)
CCOc1ccc(N(C(=O)c2snc(C(N)=O)c2N)C(C(=O)NC2CCCC2)c2ccncc2)cc1 (stereo not given)	none
Cc1cc(C)cc(OCC(=O)NNC(=O)c2ccccn2)c1	HT1080-NT tox inconclusive, TDP1 cell noCPT 6.51µM, DT40 TDP1 CPT 9.2µM
CCn1cc(C(=O)N(C)c2cc(C)ccc2OC)c2cc(OC)c(OC)cc2c1=O	IL-1B inflam inh inconclusive
O=C(CN1CCC(n2nnc3cc(C(F)(F)F)ccc32)CC1)Nc1ccc2c(c1)CCC2	IL-1B inflam inh -50, TDP1 cell noCPT 21µM, DT40 TDP1 CPT inconclusive
COc1ccc(NC(=O)/C(=C\c2ccc(OC)c(OC)c2)NC(=O)c2ccco2)cc1	none
CC(C(=O)NCc1ccc(F)cc1)n1ccc2cc(S(=O)(=O)N3CCCC3)ccc21 (stereo not given)	TDP1 cell noCPT inconclusive, DT40 TDP1 CPT inconclusive
CCCn1c(=O)c(C(=O)N/N=C/c2ccc(F)cc2)c(O)c2ccccc21	TDP1 cell noCPT 5.2µM, DT40 TDP1 CPT 9.2µM
COc1cc(OC)cc(C(=O)N[C@H](C(=O)OCC(=O)N2CCN(S(=O)(=O)c3ccc(C)cc3)CC2)C(C)C)c1	none
COC1=C(Br)C(=O)c2nc(C)ccc2C1=O	TDP1 cell noCPT 0.58µM, DT40 TDP1 CPT 0.65µM
OCc1cn(-c2ccccc2)nc1-c1ccc(-c2nn(-c3ccccc3)cc2CO)cc1	TDP1 cell noCPT 10µM, DT40 TDP1 CPT inconclusive
Cc1cccc(C)c1NC(=O)C1(C)CSCC(=O)N1Cc1ccco1 (stereo not given)	none
Cc1ccc(O)c(C(=O)C=Cc2ccccc2)c1	HT1080-NT tox inconclusive, IL-1B inflam inh -101, TDP1 cell noCPT 21µM, HT1080 IDH1KD tx inconclusive, DT40 TDP1 CPT inconclusive
O=C(O)C[C@H](O)C[C@H](O)/C=C/c1c(C2CC2)nc2ccccc2c1-c1ccc(F)cc1	TDP1 cell noCPT 1.9µM, DT40 TDP1 CPT 2.7µM (no result: HT1080-NT tox, IL-1B inflam inh, HT1080 IDH1KD tx)
O=C(NC(=S)N1CCN(c2nc(-c3ccccc3)cs2)CC1)c1cncc(Br)c1	TDP1 cell noCPT inconclusive, DT40 TDP1 CPT 10.3µM
CCN(CC(=O)Nc1cccc(OC)c1)CC(=O)Nc1ccc(C)cc1Cl	TDP1 cell noCPT inconclusive, DT40 TDP1 CPT inconclusive
CCCCOc1ccc(C(=O)Nc2ccc(CN3CCOCC3)cc2)cc1	IL-1B inflam inh -61.6, TDP1 cell noCPT inconclusive, DT40 TDP1 CPT 13µM
CCN(CC)S(=O)(=O)c1ccc2oc(SCC3CN=C(c4ccc(OC)cc4)S3)nc2c1 (stereo not given)	TDP1 cell noCPT 16µM, HT1080 IDH1KD tx inconclusive, DT40 TDP1 CPT inconclusive
COc1ccccc1N1CCN(C(=O)CSc2nc3ccccc3nc2Cc2ccccc2)CC1	TDP1 cell noCPT 23.1µM, DT40 TDP1 CPT 23.1µM (no result: HT1080-NT tox, IL-1B inflam inh, HT1080 IDH1KD tx)
COc1ccc(NC(=O)C=C(C)C)cc1Cl	none
CC[C@@]1(c2ccccc2C)C(=O)N(C(=O)OC)N1C(=O)OC	IL-1B inflam inh -58, TDP1 cell noCPT inconclusive, DT40 TDP1 CPT 13µM
COc1ccc(Nc2nc3ccc(OC)cc3s2)cc1	IL-1B inflam inh inconclusive
Cc1ccc(SCC(=O)Nc2cccc(-c3nnc(-c4ccco4)o3)c2)cc1	TDP1 cell noCPT inconclusive, DT40 TDP1 CPT 18µM
CCOc1ccc(C2=Nc3ccccc3C(c3ccc(N4CCOCC4)cc3)=NN2)cc1	TDP1 cell noCPT 13µM, HT1080 IDH1KD tx inconclusive, DT40 TDP1 CPT 23.1µM
Cc1ccc(S(=O)(=O)N2CC(O)C2)cc1	none
COc1ccc(N(C)S(=O)(=O)c2cccc(C(=O)NCC(c3cccs3)N(C)C)c2)cc1 (stereo not given)	DT40 TDP1 CPT inconclusive
Cn1c(N)c(C(=O)COC(=O)Cc2cccc(C(F)(F)F)c2)c(=O)n(C)c1=O	TDP1 cell noCPT inconclusive
CC(C)C(=O)NNC(=O)CN1CCN(c2nc(-c3ccccc3)cs2)CC1	DT40 TDP1 CPT inconclusive
Cc1ccc(C=Nc2ccccc2C(N)=O)cc1	HT1080-NT tox 7.1µM, TDP1 cell noCPT 3.2µM, HT1080 IDH1KD tx 5.6µM, DT40 TDP1 CPT 2.8µM
Cc1cc(C(=O)NC2CCCCCCC2)ccc1[N+](=O)[O-]	TDP1 cell noCPT inconclusive, DT40 TDP1 CPT inconclusive
O=c1/c(=C/c2ccc([N+](=O)[O-])cc2)sc2n1CCCN=2	IL-1B inflam inh inconclusive, TDP1 cell noCPT 13µM, DT40 TDP1 CPT 26µM
Fc1ccc(-c2nn(-c3ccccc3)cc2CNCc2ccccc2)cc1	HT1080-NT tox 21µM, IL-1B inflam inh -90, TDP1 cell noCPT inconclusive, HT1080 IDH1KD tx 23µM, DT40 TDP1 CPT inconclusive
O=c1c2cc(F)ccc2sn1-c1ccccc1Cl	HT1080-NT tox inconclusive, IL-1B inflam inh -105, TDP1 cell noCPT 2.3µM, HT1080 IDH1KD tx inconclusive, DT40 TDP1 CPT 2.6µM
O=C1c2ccccc2C(=O)N1c1ccc(S(=O)(=O)N2CCOCC2)cc1	none (no result: HT1080-NT tox, IL-1B inflam inh, HT1080 IDH1KD tx)
COc1ccc(Cl)cc1C(=O)NNC(=S)NC(=O)c1cc(-c2ccccc2)nc2ccccc12	HT1080-NT tox inconclusive, TDP1 cell noCPT inconclusive, HT1080 IDH1KD tx inconclusive, DT40 TDP1 CPT inconclusive
